Assay outcomes: PubChem, Broad Institute
SIRT5 inh = blocks human SIRT5 desuccinylation of peptide. 330,000 compounds, 1.1% hits. Purified SirT5, succinyl-peptide AMC, trypsin-coupled fluorescence. inhibition, % at 15 µM. AID 652115. Q9NXA8; in the data active means inhibition above about 15%; inconclusive means no clear call, values can overlap the other calls
Target sequence (Q9NXA8 whole entry, looked up): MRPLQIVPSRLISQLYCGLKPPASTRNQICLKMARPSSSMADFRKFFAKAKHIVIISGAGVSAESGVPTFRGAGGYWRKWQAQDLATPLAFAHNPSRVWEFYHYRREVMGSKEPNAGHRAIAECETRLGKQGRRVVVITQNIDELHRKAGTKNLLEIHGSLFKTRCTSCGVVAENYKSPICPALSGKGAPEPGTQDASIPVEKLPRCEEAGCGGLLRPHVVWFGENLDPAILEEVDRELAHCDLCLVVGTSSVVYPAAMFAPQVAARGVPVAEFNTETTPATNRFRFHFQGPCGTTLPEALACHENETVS
FGF22 binding = binders of recombinant human FGF22 by thermal shift | SYPRO orange fluorescence; percent of sucrose octasulfate shift, DMSO zero | activity (Tm shift, normalised), % at 9.99 µM | 340,000 compounds, 1.5% hits;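 active means mean Tm shift, scaled 0 neutral to 100 positive control, at about 1.3% or above, every replicate too, limit read from the data; inconclusive means no clear call, values can overlap the other calls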
INS-1E GSIS act = GLuc luminescence reporter in INS-1E cells, primary screen for activators of glucose-dependent secretion of insulin; INS-1E GLuc reporter insulin secretion, 2-3 h; activation, % at 16.6 µM; 370,000 compounds, 0.61% hits; AID 743287;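 active means lowest replicate activation of at least 40%, so every replicate reaches that level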
CASP6 VEID inh = inhibitors of human caspase-6; AID 686996; inhibition, % at 12.5 µM; 350,000 compounds, 0.53% hits; purified caspase-6, Z-VEID-R110 cleavage fluorescence;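 active means mean inhibition across replicates at least about 35%, with every replicate also reaching that limit, limit read from the data; inconclusive means only one of the two criteria met; inactive means neither criterion met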
Target sequence (P55212 24-179 limits assumed): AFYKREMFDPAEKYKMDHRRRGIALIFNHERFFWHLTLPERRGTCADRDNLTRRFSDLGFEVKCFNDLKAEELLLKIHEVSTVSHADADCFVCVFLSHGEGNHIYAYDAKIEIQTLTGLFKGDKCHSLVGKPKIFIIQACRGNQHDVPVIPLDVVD
Target sequence (P55212 194-293 limits assumed): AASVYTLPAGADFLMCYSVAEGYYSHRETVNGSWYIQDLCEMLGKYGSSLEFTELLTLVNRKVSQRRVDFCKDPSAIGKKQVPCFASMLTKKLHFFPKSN
ERAP1 inh = blocks human ERAP1 aminopeptidase activity. Q9NZ08. recombinant ERAP1, Leu-AMC fluorescence, 60 min. inhibition, % at 10.7 µM. 340,000 compounds, 0.15% hits. AID 652197;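 active means mean replicate inhibition of at least 30%, or all replicates individually reaching that 30% level; inactive means mean below 30% and not every replicate reaching it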
Each line names hits and unclear results; the compound was inactive in the other large screens. Compounds with a hit are over-represented: about 3.3% of the library has one in this group of screens.

CC(=O)N(/N=C/c1cccc(C)c1)c1nc(-c2ccc(Br)cc2)cs1	INS-1E GSIS act 110.2 (no result: SIRT5 inh, FGF22 binding, CASP6 VEID inh, ERAP1 inh)
COCCNC(=O)C[C@H]1CC[C@@H](NC(=O)NC2CCCC2)[C@H](CO)O1	none
CCCCN1Cc2c(nc3cc(-c4ccco4)[nH]n3c2=O)C1=O	CASP6 VEID inh 44 (no result: INS-1E GSIS act)
CCNc1nc(SC(C)C(=O)Nc2ccccc2)nc(N(C)C)n1 (stereo unspecified)	FGF22 binding 43
CC(=O)OCC1=C(C(=O)O)N2C(=O)[C@@H](NC(=O)Cc3ccccc3)[C@H]2SC1	none
CC(C)c1nc2sc3c(SCCN(C)C)ncnc3c2c2c1CCC2	none (no result: INS-1E GSIS act, ERAP1 inh)
c1ccc(-c2cc3c(N4CCN(c5ncccn5)CC4)ncnc3s2)cc1	FGF22 binding 44
COc1cc2c3c(c1OC)-c1cc4c(cc1CC3(C#N)N(C(=O)c1ccccc1)CC2)OCO4 (stereo unspecified)	FGF22 binding 43 (no result: SIRT5 inh, INS-1E GSIS act)
CCNc1nc(C(=O)O)nc(N2CCOCC2)n1	FGF22 binding 43
COc1cc(NC2c3ncccc3C(=O)N2Cc2ccco2)cc(OC)c1OC (stereo unspecified)	none
O=C(N[C@@H](Cc1c[nH]c2ccccc12)C(=O)O)c1ccc(Cl)cc1	FGF22 binding 44
CCOC(=O)C1(Cc2ccccc2)CCN(Cc2csc(C(C)=O)c2)CC1	FGF22 binding 43.8 (no result: CASP6 VEID inh)
CCc1c(C)nc(SCC(=O)Nc2nc(-c3ccc(OC)cc3)cs2)[nH]c1=O	FGF22 binding 43
COc1cc(CN2CC3(CCN(C(=O)Nc4cccc(F)c4)CC3)c3c(n(C)c4cc(OC)ccc34)[C@@H]2CO)cc(OC)c1	none (no result: SIRT5 inh, FGF22 binding, CASP6 VEID inh, ERAP1 inh)
CN1C(=O)c2cc(NC(=O)c3cccs3)ccc2OC[C@@H]2O[C@@H](CC(=O)NCCN3CCCCC3)CC[C@@H]21	none (no result: FGF22 binding)
C[C@@H]1CN([C@H](C)CO)C(=O)c2cc(N(C)C)ccc2O[C@@H](C)CCCCO[C@H]1CN(C)S(=O)(=O)c1ccc(F)cc1	none (no result: FGF22 binding)
CCC(=O)N1CC(=O)N2[C@H](CO)[C@H](c3ccc(-c4ccccc4F)cc3)[C@H]2C1	none (no result: FGF22 binding, CASP6 VEID inh, ERAP1 inh)
O=C([C@@H]1[C@@H](CO)[C@@H]2Cn3c(ccc(/C=C/c4ccccc4)c3=O)[C@@H]2N1CC1CC1)N1CCCCC1	none
CCCNC(=O)N1CC2(CCN(C(C)=O)CC2)c2c(n(C)c3cc(OC)ccc23)[C@H]1CO	none
CC(C)CC#Cc1ccc([C@H]2[C@H](CO)N3C(=O)CN(C(=O)c4cccc(F)c4)C[C@@H]23)cc1	none
OC(Cc1ccncc1)c1ccccc1Cl (stereo unspecified)	FGF22 binding 43.4 (no result: SIRT5 inh)
Cc1cccc(NC(=S)Nc2ccccn2)c1	SIRT5 inh 19.8 (no result: ERAP1 inh)
Cc1ccc(N2C(=O)c3ccccc3C2C(=O)c2ccc(O)cc2O)cc1 (stereo unspecified)	CASP6 VEID inh 74
CN1CCN(C(=O)c2ccc(-n3cccn3)nc2)CC1	FGF22 binding 43.4
COc1ccc(S(=O)(=O)NC2CCCCC2)cc1C	INS-1E GSIS act 43 (no result: CASP6 VEID inh)
O=S(=O)(c1ccccc1)c1nc(-c2ccco2)oc1Nc1ccccc1	none (no result: INS-1E GSIS act)
O=C(NCC1CC1)c1cc2c(c(-c3cccc(-c4ccccc4F)c3)n1)[C@@H](CCO)N(C(=O)CC1CC1)C2	SIRT5 inh 15 (no result: INS-1E GSIS act)
Cc1ccc(S(=O)(=O)N(C)C[C@@H]2Oc3ccc(NS(=O)(=O)c4c(C)noc4C)cc3C(=O)N([C@@H](C)CO)C[C@H]2C)cc1	none
COC(=O)Cc1c(C)c2ccc(O)c(CNCc3ccc(OC)c(OC)c3)c2oc1=O	ERAP1 inh 97.0
O=C(c1ccncc1)N1CC2(C1)[C@H](c1ccccc1)[C@H](CO)N2C(=O)c1ccncc1	none
C[C@H](CO)N1C[C@H](C)[C@@H](CN(C)Cc2ccncc2)OCCCC[C@H](C)Oc2ccc(NC(=O)Nc3ccc4c(c3)OCO4)cc2C1=O	SIRT5 inh 15.7
COc1ccc(S(=O)(=O)N(C)C[C@@H]2OCCCC[C@@H](C)Oc3ccc(NS(=O)(=O)c4ccc(C)cc4)cc3C(=O)N([C@@H](C)CO)C[C@@H]2C)cc1	SIRT5 inh 23
COc1cc(/C=C/C(=O)OCC(=O)Nc2sc3c(c2C#N)CCC(C)C3)ccc1OCC#N (stereo unspecified)	SIRT5 inh 15.3
C[C@H](CO)N1C[C@H](C)[C@@H](CN(C)C(=O)Cc2ccccn2)Oc2ncc(-c3ccc(F)cc3)cc2C1=O	none
Cc1noc(C)c1NC(=O)Nc1ccc2c(c1)C(=O)N([C@@H](C)CO)C[C@H](C)[C@H](CN(C)CC1CCCCC1)OCCCC[C@@H](C)O2	none
O=C(C[C@H]1CC[C@@H](NS(=O)(=O)c2ccccc2)[C@@H](CO)O1)N1CCN(c2ccccc2)CC1	none (no result: FGF22 binding)
O=C(c1cccc(F)c1)N1C[C@@H]2[C@H](c3ccccc31)[C@@H](CO)N2C(=O)C1CCOCC1	none
Nc1nnnn1CC(=O)N/N=C/c1cc([N+](=O)[O-])ccc1Cl	FGF22 binding 43
C[C@H](CO)N1C[C@H](C)[C@@H](CN(C)S(=O)(=O)c2ccccc2)Oc2cc(-c3cccc(F)c3)ccc2S1(=O)=O	none
CC(C)NC(=S)N/N=C1\CCCc2ccccc21	FGF22 binding 43
C[C@@H]1CC=CCCNC(=O)[C@@H](Cc2ccccc2)N(C)C(=O)c2ccccc2O1 (mixture of isomers)	none (no result: SIRT5 inh, FGF22 binding, CASP6 VEID inh, ERAP1 inh)
COc1ccc(-c2nnn(CC(=O)N(Cc3ccco3)C(C(=O)NCC3CCCO3)c3ccco3)n2)cc1 (stereo unspecified)	none
COc1ccc(C[C@H]2CN3C(=NC[C@@H]3Cc3ccc(O)cc3)N2C[C@H](C)NC(=O)CCC2CCCCC2)cc1	SIRT5 inh 31
O=C(O)c1ccc(NC(=O)c2cccc(C(=O)Nc3ccc(C(=O)O)cc3)c2)cc1	SIRT5 inh 33
COc1cc(CC(=O)OCn2nnc3ccccc3c2=O)cc(OC)c1OC	FGF22 binding 43.9
CCCCCCCCN1C(=O)[C@@H](CC(=O)N2CCOCC2)C[C@@]2(C(=O)OC)C1=C[C@H](C1CCCC1)O[C@@H]2C	none (no result: SIRT5 inh, INS-1E GSIS act)
COc1cccc(S(=O)(=O)N(C)C[C@@H]2Oc3cc(C4=CCCCC4)ccc3S(=O)(=O)N([C@@H](C)CO)C[C@H]2C)c1	SIRT5 inh 22.2
COc1ccc(NC(=O)N(C)C[C@@H]2OCCCC[C@@H](C)Oc3ccc(NC(=O)CCC(F)(F)F)cc3C(=O)N([C@H](C)CO)C[C@@H]2C)cc1	none
Cc1ccc(NC(=O)Cn2nnc(C(=O)NCc3cccs3)c2N)cc1Cl	none
O=C1C(=Cc2cn(-c3ccccc3)nc2-c2ccc(OCc3ccc(Cl)cc3)cc2)SC(=S)N1CCS(=O)(=O)O	SIRT5 inh 36.6, CASP6 VEID inh 46.0
CN1C(=O)c2cc(NC(=O)c3cccs3)ccc2OC[C@H]2O[C@@H](CC(=O)NCC3CC3)CC[C@H]21	none (no result: SIRT5 inh, CASP6 VEID inh, ERAP1 inh)
O=C(CNC(=O)c1ccccc1)OCc1nc2ccccc2s1	FGF22 binding 43
CCCCCCCCCCCCCCCC(O)C[N+](C)(C)CCO (stereo unspecified)	INS-1E GSIS act 363, ERAP1 inh 50
N#CCCn1cc(C=C(C#N)C#N)c(-c2ccc(Cl)cc2)n1	none
CCCNC(=O)C[C@@H]1CC[C@H]2[C@@H](COc3ccc(NC(=O)c4cccs4)cc3C(=O)N2C)O1	none
CC(=O)NC[C@H]1[C@@H](c2ccc(-c3cccnc3)cc2)[C@@H](CO)N1C(=O)CC1CC1	none (no result: FGF22 binding)
CCC1=NN2C(=N)/C(=C\c3ccc(OCCOc4ccccc4)c(OC)c3)C(=O)N=C2S1	none
CCC[C@@H](CNC)NC[C@H](Cc1ccccc1)NCCCCc1ccccc1	none (no result: SIRT5 inh)
O=C(CSc1ccc(-c2ccco2)nn1)NC1CCCCC1	none
